PubChem BioAssay (Tox21)
A number with no mark means an inactive call. Calls of active or inactive are those of the source. Calls follow the shape of the dose curve; as a rule, active = well fitted curve in the direction sought with a large enough effect in the repeat runs; inconclusive = weak or mixed curves; inactive = flat fitted curve, though single readings scatter.

assay: qHTS assay to test for compound auto fluorescence at 590 nm (red) in HepG2 cells (AID 720674); settings: HepG2 autofluorescence, red 540/590 nm, 1 h; series mostly up to 91.3 µM
Procedure, shortened: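 Seeding: 2,000 HepG2 cells/well, MEM/10% FBS, overnight 37 C. Dosing: compound vs DMSO. Incubation: 1 hr, 37 C, 5% CO2. Read: fluorescence 540 ex/590 em, Rose Bengal sodium as red reference.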
% is scaled to controls: 0 for no effect and ±100 for the full control effect.

Structure (SMILES) | outcome | fluorescence, relative to Rose Bengal
NCCCN1CCN(CCCN)CC1 | inactive | –
CCCOCCC | inactive | –
CCCCNC(=S)NCCCC | inactive | –
OCCN(CCO)CCN(CCO)CCO | inactive | –
CC(C)C1=CC2=CC[C@@H]3[C@](C)(CCC[C@@]3(C)C(=O)O)[C@H]2CC1 | inactive | –
NC/C=C/C(=O)O | inactive | –
COc1ccccc1N1CCN(CCCNc2cc(=O)n(C)c(=O)n2C)CC1 | inactive | –
CCN1CC(CCN2CCOCC2)C(c2ccccc2)(c2ccccc2)C1=O (configuration not stated) | inactive | –
C[C@@H]1CN(c2c(F)c(N)c3c(=O)c(C(=O)O)cn(C4CC4)c3c2F)C[C@H](C)N1 | inactive | –
CCOC(=O)c1ccccc1O | inactive | –
CC(=O)N[C@@H](CC(C)C)C(=O)O | inactive | –
CC(C)CC(=O)OCc1ccccc1 | inactive | –
CC/C=C\CCOC(=O)CCCCC | inactive | –
Cc1ccc(C=O)s1 | inactive | –
FC(F)(F)C(Cl)(Cl)Cl | inactive | –
CN(C)Cc1ccccc1 | inactive | –
CC(C)c1ccccc1 | inactive | –
O=Cc1ccc(F)c(Br)c1 | inactive | –

Structure (SMILES) | outcome | fluorescence, relative to Rose Bengal
CCOC(=O)C(Br)c1ccccc1 (configuration not stated) | inactive | –
CCCC1CCC(=O)O1 (configuration not stated) | inactive | –
CN1CCN(c2c(F)cc3c(=O)c(C(=O)O)cn4c3c2SCC4)CC1 | inactive | –
O=c1[nH]cnc2c1ncn2[C@@H]1O[C@H](CO)[C@@H](O)[C@H]1O | inactive | –
CCOC(=O)[C@H](CCc1ccccc1)N[C@@H](C)C(=O)N1Cc2cc(OC)c(OC)cc2C[C@H]1C(=O)O | inactive | –
CC(C)C(=O)OC/C=C/c1ccccc1 | inactive | –
COc1nc(C)nc(NC(=O)NS(=O)(=O)c2ccccc2OCCCl)n1 | inactive | –
FC(F)(F)c1ccccc1 | inactive | –
Cc1c(C(=O)NCCO)[n+](=O)c2ccccc2n1[O-] | inactive | –
CCCCc1ccc2nc(NC(=O)OC)[nH]c2c1 | – | -0.46% [at 18.6 µM]
NC(=O)Cc1cccc(C(=O)c2ccccc2)c1N | inactive | –
Nc1cccc(S(=O)(=O)O)c1 | inactive | –
COC(=O)c1ccc(OC)cc1 | inactive | –
COc1cc(C)ccc1C(C)C | inactive | –
C=Cc1ccccc1 | inactive | –
Cc1cc(S(=O)(=O)O)c(N)cc1Cl | inactive | –
O=C(O)c1cccc(Cl)c1Cl | inactive | –

assay: qHTS assay to test for compound auto fluorescence at 535 nm (green) in HepG2 cells (AID 720675); settings: green autofluorescence 485/535 nm, 1 h; series mostly up to 91.3 µM

Structure (SMILES) | outcome | fluorescence, % of fluorescein control
NCCCN1CCN(CCCN)CC1 | inactive | –
CCCOCCC | inactive | –
CCCCNC(=S)NCCCC | inactive | –
OCCN(CCO)CCN(CCO)CCO | inactive | –
CC(C)C1=CC2=CC[C@@H]3[C@](C)(CCC[C@@]3(C)C(=O)O)[C@H]2CC1 | inactive | –
NC/C=C/C(=O)O | inactive | –
COc1ccccc1N1CCN(CCCNc2cc(=O)n(C)c(=O)n2C)CC1 | inactive | –
CCN1CC(CCN2CCOCC2)C(c2ccccc2)(c2ccccc2)C1=O (configuration not stated) | inactive | –
C[C@@H]1CN(c2c(F)c(N)c3c(=O)c(C(=O)O)cn(C4CC4)c3c2F)C[C@H](C)N1 | inactive | –
CCOC(=O)c1ccccc1O | inactive | –
CC(=O)N[C@@H](CC(C)C)C(=O)O | inactive | –
CC(C)CC(=O)OCc1ccccc1 | inactive | –
CC/C=C\CCOC(=O)CCCCC | inactive | –
Cc1ccc(C=O)s1 | inactive | –
FC(F)(F)C(Cl)(Cl)Cl | inactive | –
CN(C)Cc1ccccc1 | inactive | –
CC(C)c1ccccc1 | inactive | –
O=Cc1ccc(F)c(Br)c1 | inactive | –

Structure (SMILES) | outcome | fluorescence, % of fluorescein control
CCOC(=O)C(Br)c1ccccc1 (configuration not stated) | inactive | –
CCCC1CCC(=O)O1 (configuration not stated) | inactive | –
CN1CCN(c2c(F)cc3c(=O)c(C(=O)O)cn4c3c2SCC4)CC1 | inactive | –
O=c1[nH]cnc2c1ncn2[C@@H]1O[C@H](CO)[C@@H](O)[C@H]1O | inactive | –
CCOC(=O)[C@H](CCc1ccccc1)N[C@@H](C)C(=O)N1Cc2cc(OC)c(OC)cc2C[C@H]1C(=O)O | inactive | –
CC(C)C(=O)OC/C=C/c1ccccc1 | inactive | –
COc1nc(C)nc(NC(=O)NS(=O)(=O)c2ccccc2OCCCl)n1 | inactive | –
FC(F)(F)c1ccccc1 | inactive | –
Cc1c(C(=O)NCCO)[n+](=O)c2ccccc2n1[O-] | inactive | –
CCCCc1ccc2nc(NC(=O)OC)[nH]c2c1 | – | 0.0726% [at 18.6 µM]
NC(=O)Cc1cccc(C(=O)c2ccccc2)c1N | inactive | –
Nc1cccc(S(=O)(=O)O)c1 | inactive | –
COC(=O)c1ccc(OC)cc1 | inactive | –
COc1cc(C)ccc1C(C)C | inactive | –
C=Cc1ccccc1 | inactive | –
Cc1cc(S(=O)(=O)O)c(N)cc1Cl | inactive | –
O=C(O)c1cccc(Cl)c1Cl | inactive | –

assay: qHTS assay to test for compound auto fluorescence at 460 nm (blue) in HEK293 cells (AID 720678); settings: blue autofluorescence 405/460 nm; series mostly up to 91.3 µM
Procedure, shortened: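 After cell attachment (4-5 hr, 37C), compounds were pinned onto HEK293 monolayers in 10% dialyzed FBS medium. The blue channel (405/460 nm) was read following overnight culture. Equivalency was calculated against triamterene.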

Structure (SMILES) | outcome | fluorescence, % of triamterene
NCCCN1CCN(CCCN)CC1 | inactive | –
OCCN(CCO)CCN(CCO)CCO | inactive | –
CC(C)C1=CC2=CC[C@@H]3[C@](C)(CCC[C@@]3(C)C(=O)O)[C@H]2CC1 | inactive | –
NC/C=C/C(=O)O | inactive | –
COc1ccccc1N1CCN(CCCNc2cc(=O)n(C)c(=O)n2C)CC1 | inactive | –
CCN1CC(CCN2CCOCC2)C(c2ccccc2)(c2ccccc2)C1=O (configuration not stated) | inactive | –
C[C@@H]1CN(c2c(F)c(N)c3c(=O)c(C(=O)O)cn(C4CC4)c3c2F)C[C@H](C)N1 | inactive | –
CCOC(=O)c1ccccc1O | inactive | –
CC(=O)N[C@@H](CC(C)C)C(=O)O | inactive | –
CC(C)CC(=O)OCc1ccccc1 | inactive | –
CC/C=C\CCOC(=O)CCCCC | inactive | –
Cc1ccc(C=O)s1 | inactive | –
FC(F)(F)C(Cl)(Cl)Cl | inactive | –
CN(C)Cc1ccccc1 | inactive | –
CC(C)c1ccccc1 | inactive | –
O=Cc1ccc(F)c(Br)c1 | inactive | –

Structure (SMILES) | outcome | fluorescence, % of triamterene
CCOC(=O)C(Br)c1ccccc1 (configuration not stated) | inactive | –
CCCC1CCC(=O)O1 (configuration not stated) | inactive | –
O=c1[nH]cnc2c1ncn2[C@@H]1O[C@H](CO)[C@@H](O)[C@H]1O | inactive | –
CCOC(=O)[C@H](CCc1ccccc1)N[C@@H](C)C(=O)N1Cc2cc(OC)c(OC)cc2C[C@H]1C(=O)O | inactive | –
CC(C)C(=O)OC/C=C/c1ccccc1 | inactive | –
COc1nc(C)nc(NC(=O)NS(=O)(=O)c2ccccc2OCCCl)n1 | inactive | –
FC(F)(F)c1ccccc1 | inactive | –
Cc1c(C(=O)NCCO)[n+](=O)c2ccccc2n1[O-] | inactive | –
CCCCc1ccc2nc(NC(=O)OC)[nH]c2c1 | – | -0.014% [at 18.6 µM]
NC(=O)Cc1cccc(C(=O)c2ccccc2)c1N | inactive | –
Nc1cccc(S(=O)(=O)O)c1 | inactive | –
COC(=O)c1ccc(OC)cc1 | inactive | –
COc1cc(C)ccc1C(C)C | inactive | –
C=Cc1ccccc1 | inactive | –
Cc1cc(S(=O)(=O)O)c(N)cc1Cl | inactive | –
O=C(O)c1cccc(Cl)c1Cl | inactive | –
